# Screening results as filed in PubChem BioAssay.
# D3 ag – agonists of human D3 dopamine receptor. hit rate 0.58% among 410,000. D3R DiscoveRx beta-arrestin cells, luminescence, 90 min. P35462. AID 652048. max activation, %; in the data active means max activation above about 30%; further: 0% is about no effect
# Target sequence (P35462 whole entry, looked up): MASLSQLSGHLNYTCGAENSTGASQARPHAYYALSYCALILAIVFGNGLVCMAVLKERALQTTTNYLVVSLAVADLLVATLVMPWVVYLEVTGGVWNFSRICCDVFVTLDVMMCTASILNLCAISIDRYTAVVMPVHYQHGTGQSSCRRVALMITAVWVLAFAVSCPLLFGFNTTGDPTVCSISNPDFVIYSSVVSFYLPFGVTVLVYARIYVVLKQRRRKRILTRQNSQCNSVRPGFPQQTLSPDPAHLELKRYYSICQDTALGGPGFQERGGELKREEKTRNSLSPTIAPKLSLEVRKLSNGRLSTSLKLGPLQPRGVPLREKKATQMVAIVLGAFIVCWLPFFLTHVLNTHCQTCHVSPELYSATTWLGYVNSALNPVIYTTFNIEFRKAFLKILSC
#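 Cells at 1500/well, incubated overnight, then treated with pinned compounds (dopamine as control) for 90 min at 37 degrees C. DiscoveRx reagent added for 30 - 60 minutes at room temperature; luminescence read.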
# TDP1 cell CPT – DT40-hTDP1 cell growth loss with CPT | chicken DT40 Tdp1-/-;hTDP1 cells + 20 nM CPT, ATP luminescence, 48 h | Potency, µM (top dose mostly 46.2 µM), without a hit: top-dose activity change, negative = growth inhibition, hits mostly inhibitors | hit rate 12% among 420,000; further: potency means the concentration at half of the fitted maximal effect; on the % scale 0 is the no-effect control and ±100 the full control effect; nearly all actives have a fitted effect of over 55% in size
#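 Chicken DT40 Tdp1-/- cells complemented with human TDP1, 400 cells/well, exposed to compounds plus 20 nM camptothecin for at least 48 h at 37 C; viability read as ATP content by CellTiter-Glo luminescence.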
# DRD3 antagonist – antagonists of human D3 dopamine receptor; P35462; D3R cells, DiscoveRx beta-arrestin luminescence, antagonist mode; stronger effect = lower value; hit rate 2.5% among 360,000; max response, negative = inhibition, %; in the data active means max response below about -50%; inconclusive means no clear call, values can overlap the other calls; further: on the % scale 0 is the no-effect control and ±100 the full control effect
#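 Cells plated overnight at 1500 cells/well, then exposed to library compounds with dopamine controls for 90 minutes at 37 degrees C. DiscoveRx reagent added for 30–60 minutes at room temperature; luminescence read, quantitative HTS format.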
# DT40 TDP1 no CPT – qHTS for Inhibitors of human tyrosyl-DNA phosphodiesterase 1 (TDP1): qHTS in cells in absence of CPT; DT40 Tdp1-/- hTDP1 cells, no CPT, ATP luminescence, 48 h; Potency, µM (series often up to 46.2 µM), for inactives: at the top dose activity change, negative = growth inhibition, most hits filed as inhibitors; hit rate 15% among 420,000; AID 686978, 2013; further: potency means the concentration at half of the fitted maximal effect; on the % scale 0 is the no-effect control and ±100 the full control effect; nearly all actives have a fitted effect of over 55% in size
#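 Growth of hTDP1-complemented DT40 Tdp1-knockout cells is measured by ATP luminescence after at least 48 hr compound exposure at 37 °C, with DMSO substituting for the 20 nM CPT used in the parallel screen.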
# ClpP mod – qHTS Assay for Activators of ClpP. ATP-dependent Clp protease proteolytic subunit (Bacillus subtilis (strain 168)), P80244. hit rate 1.9% among 340,000. purified B. subtilis ClpP, FRET peptide cleavage, 20 min. AID 651965, 2013. Potency, µM (highest dose often 57.5 µM), without a hit: at the top dose activity change, negative = active; active means well fitted falling curve with a large enough effect; inconclusive means small, poorly fitted or top-dose-only effect; inactive means no such curve, though single readings can be large or run the other way; further: potency means the concentration at half of the fitted maximal effect; the source files actives as falling curves though it sought activators and does not explain the sign; nearly all actives have a fitted effect of over 65% in size
# Target sequence (P80244 whole entry, looked up): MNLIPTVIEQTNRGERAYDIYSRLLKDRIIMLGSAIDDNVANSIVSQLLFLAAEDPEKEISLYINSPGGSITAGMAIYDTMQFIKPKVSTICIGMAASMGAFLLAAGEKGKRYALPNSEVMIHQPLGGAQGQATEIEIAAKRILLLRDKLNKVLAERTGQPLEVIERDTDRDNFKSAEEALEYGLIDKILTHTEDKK
#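 ClpP 10 microg/mL final, pH 8 Tris/KCl buffer with BSA, glycerol, Tween-20; compound pinned in; FRET-FV substrate; RT 20 min; Ex320/Em430; ΔFRET vs ADEP 5.8 microM, DMSO, no enzyme.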
# IL1B secr inh – inflammasome signaling inhibition, IL-1 beta readout | AID 743279 | hit rate 4.7% among 360,000 | THP-1 LPS/ATP IL-1B secretion, AlphaLISA, 16 h; stronger effect = lower value | activity change, % at 57.5 µM; in the data active means activity change below about -50%; inconclusive means mostly about -30% to -49%; further: on the % scale 0 is the no-effect control and ±100 the full control effect
#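 Secreted IL-1B measured by AlphaLISA bead assay after 16 h compound exposure of THP-1 cells; compounds (final up to 57.5 uM) added 1 h before LPS (250 ng/mL) and ATP (1.25 mM) stimulation; lower signal means less secretion.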
# * marks the source's active call; other numbers are inactive results; ? = inconclusive; . = not tested or not shown. Shown are actives, neighbours in structure and some others; about 21% of the full set was active somewhere. Unless noted, the call rests on the fitted dose curve; in most records, active means well fitted inhibition curve with a large enough effect; inconclusive means small, poorly fitted or top-dose-only effect; inactive means flat fitted curve, though single readings scatter.
SMILES,D3 ag,TDP1 cell CPT,DRD3 antagonist,DT40 TDP1 no CPT,ClpP mod,IL1B secr inh
O=C(Nc1ccc(OC(F)(F)F)cc1)N1CCc2nc(NCc3cccc(Oc4ccccc4)c3)ncc2C1,-4,18µM*,13,21µM*,-21%,-22
CCOC(=O)c1ccc(NS(=O)(=O)c2cc(Br)cc3c2N(C(C)=O)C(C)C3)cc1 (stereo not drawn),-9,9.2µM*,.,8.2µM*,1%,.
O=C(NCCc1ccccc1)c1cnc2ccccc2n1,6,?,10,-18%,0%,7
CCOc1ccc(-c2noc(-c3csc([C@@H]4C[C@H](O)[C@@H](CO)O4)n3)n2)cc1,1,?,4,23µM*,-6%,-10
CCOC(=O)C1(Cc2ccccc2)CCN(Cc2cnn(-c3ccccc3)c2)CC1,-9,-18%,-63*,?,.,-13
CCOC(=O)c1nnc(-c2ccccc2)nc1N1CC(C)OC(C)C1 (stereo not drawn),3,-6%,3,-20%,.,-8
Cc1ccc2c(CC(=O)OCc3cc(=O)n4c(n3)sc3ccccc34)coc2c1,-1,-4%,0,-26%,2%,13
Cc1ccc(NC(=O)CSc2nc3ccc(NC(=O)c4ccco4)cc3s2)c(C)c1,9,16µM*,.,7.3µM*,4%,.
CCOc1ccc2oc(C(=O)NC3CCN(Cc4ccccc4)CC3)c(C)c2c1,-36,3.7µM*,-24,5.2µM*,-2%,-64*
Cc1ccc(S(=O)(=O)N2CCN(C(=O)COC(=O)CCOc3ccc(C(C)(C)C)cc3)CC2)cc1,-4,12µM*,-16,10µM*,.,-15
CC1(C)C(=O)C2(CCCC2)C(=O)OC1c1ccco1 (stereo not drawn),0,-9%,?,-17%,-1%,-16
Cc1nn(-c2ccccc2)c(C)c1/C=N/NC(=O)c1cc(-c2ccc(Cl)s2)[nH]n1,10,4.6µM*,7,4.1µM*,?,-12
Cc1cc(C)cc(NC(=O)CSc2nc3ccncc3[nH]2)c1,11,6.5µM*,-11,16µM*,1%,27
COc1ccc(/C=C2\SC(=S)N(CCC(=O)Nc3cccc(O)c3)C2=O)cc1OC,3,-7%,20,-21%,.,52
CC(C)N1CCN(Cc2ccc(C#CCCO)cc2)CC1CCO (stereo not drawn),1,1%,-3,-17%,1%,-8
NNC(=O)c1n[nH]c(=O)c2ccccc12,-13,-16%,3,3%,-1%,2
CC1CCCCN1C(=O)CSc1nnc(-c2ccccc2O)o1 (stereo not drawn),-8,?,5,?,.,40
COc1ccc(C(=O)Nc2nnc(S(=O)(=O)N3CCCc4ccccc43)s2)cc1,-7,-2%,.,-3%,-4%,.
O=C(NCc1ccccc1Cl)c1ccc2nc([C@@H]3O[C@H](CO)[C@H](O)[C@H](O)[C@H]3O)[nH]c2c1,-3,-19%,33,4%,0%,-17
COc1ccc(C(=O)CSc2nc3ccc([N+](=O)[O-])cc3[nH]2)cc1,3,?,1,16µM*,0%,-2
Cc1c(Br)c([N+](=O)[O-])nn1CC(=O)N(C)Cc1ccccc1,-1,2%,3,-2%,-1%,0
CSc1ccccc1-c1cnc2cccnn12,6,-19%,30,-28%,-8%,-54*
CCCCCc1ccc(OCCC[n+]2ccccc2)c(CCCCC)c1,-33,0.65µM*,-15,1µM*,0%,-94*
O=C(CSCc1nc2ccccc2[nH]1)Nc1ccc2ccccc2c1,-23,-5%,-6,-18%,12%,0
Cc1ccc(Cn2c(C(C)Nc3nc(-c4ccc(Cl)c([N+](=O)[O-])c4)cs3)nc3cc(C(F)(F)F)ccc32)cc1 (stereo not drawn),3,?,17,?,-2%,-1
SMILES,D3 ag,TDP1 cell CPT,DRD3 antagonist,DT40 TDP1 no CPT,ClpP mod,IL1B secr inh
CC#CCN(CC#CC)S(=O)(=O)c1ccc(S(=O)(=O)N2CCOCC2)cc1,-13,?,-20,16µM*,-2%,8
CCCCc1cc(O)c(CCCC)c(O)c1,-4,21µM*,-13,13µM*,-1%,?
C=CCOc1ccn(C)c(=O)n1,0,-4%,1,-12%,3%,0
Cc1cc(=O)[nH]c(SCC(=O)N2CCC(Cc3ccccc3)CC2)n1,0,3%,3,6%,-1%,?
Cc1cccc(C)c1Nc1nnc(SCC(=O)Nc2ncc(C(F)(F)F)cc2Cl)s1,-19,2.1µM*,-17,-38%,?,-2
CC(=O)c1ccccc1NC(=O)COC(=O)Cc1cccc(C(F)(F)F)c1,4,-2%,-1,-6%,0%,15
C/C(CCS(=O)(=O)c1ccccc1)=N/O,0,-7%,-6,4%,.,12
COc1ccc(/C=N/NC(=O)c2cccc([N+](=O)[O-])c2)cc1OC(=O)c1ccccc1,-4,16µM*,?,15µM*,0%,55
Cc1ccc(/C=C/c2nc3ccccc3[nH]2)cc1,4,10µM*,.,13µM*,5%,.
O=C(CSCc1cccc(CSCC(=O)Nc2ccc3ccccc3c2)n1)Nc1ccc2ccccc2c1,9,?,18,15µM*,-2%,-26
COC(=O)c1ccc(NC(=O)CCn2cnnn2)c(C)c1,0,.,.,.,0%,.
CCCCNC(=O)c1nn2c(C(F)(F)F)cc(-c3ccccc3)nc2c1Br,-9,?,37,21µM*,.,-5
COc1ccc(C(O)c2nc(-c3ccc4ccccc4c3)cs2)cc1 (stereo not drawn),2,?,16,16µM*,-5%,15
CC(=O)Nc1ccc(S(=O)(=O)n2cnc3cc(C)c(C)cc32)cc1,-8,8.2µM*,0,18µM*,-1%,10
CCOc1c(OC)cccc1C1CC(=O)Nc2cc(OC)c(OC)cc21 (stereo not drawn),-4,?,-2,18µM*,2%,10
CC(=O)c1ccc(NC(=O)CN2C(=O)NC(C)(C3CCCCC3)C2=O)cc1 (stereo not drawn),2,-6%,-1,9%,-2%,0
COCCNC(=O)c1[nH]c2cc(C)ccc2c1Sc1ccc(Cl)cc1,5,0%,.,-10%,-1%,.
CCOc1ccc(Nc2cc(C)c(C#N)c3nc4ccccc4n23)cc1,3,?,.,-28%,1%,.
CCOC(=O)c1c(NC(=O)Cc2ccccc2)sc2c1CCN(C)C2,-11,?,?,13µM*,-4%,?
